PglD inh – PglD (C. jejuni) enzyme inhibition | 0.098% of 360,000 active | purified PglD enzyme, DTNB colorimetric CoA detection | inhibition, % at 12.5 µM | AID 602405; in the data active means inhibition above about 16%, passing the limit was not always enough; inconclusive means no clear call, values can overlap the other calls
Env fusion inh – HIV envelope-mediated fusion inhibition | HeLa-JRFL Env/CEM21 cell fusion, luciferase | inhibition, % at 12.3 µM | 1.1% of 360,000 active | AID 651610;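 active means mean replicate inhibition score of at least 50 and every replicate individually at or above 50; inconclusive means only one of the two criteria met; inactive means mean below 50 and not all replicates reaching 50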
NSD2 inh – inhibitors of human histone methyltransferase NSD2; NSD2 peptide methylation, AlphaScreen, 120 min; inhibition, % at 12.5 µM; 0.54% of 310,000 active; in the data active means inhibition above about 50%
CFTR F508del cor – correctors of CFTR F508del function in bronchial epithelial cells. 0.36% of 350,000 active. activity (quench increase), % at 7.58 µM. CFBE cells, YFP halide quenching; stimulated with forskolin plus potentiator P3; % fluorescence drop versus neutral controls;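 active means mean added fluorescence quench of at least 8% versus neutral control, with both replicates also reaching 8%; inconclusive means only one of the mean or replicate conditions met; inactive means mean below 8% and not both replicates reaching 8%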;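 further: cells transiently co-express mutant CFTR-F508del with the halide-sensitive YFP; corrector assay measuring rescue of mutant channel to the surface after 24 h compound exposure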
Casp6 inh – caspase-6 (human) enzyme inhibition; AID 686996; P55212; 0.53% of 350,000 active; purified caspase-6, Z-VEID-R110 cleavage fluorescence; inhibition, % at 12.5 µM;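 active means mean inhibition across replicates at least about 35%, with every replicate also reaching that limit, limit read from the data; inconclusive means only one of the two criteria met; inactive means neither criterion met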
ALR inh – human ALR oxidase inhibition via reduced H2O2; 3.8% of 290,000 active; purified ALR, DTT oxidation, H2O2 HRP-luminol luminescence; inhibition, % (test concentration not listed); P55789; AID 485317;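 active means mean replicate inhibition above about 79%, with every replicate also reaching it, limit read from the data; inconclusive means only one of the two criteria met; inactive means mean below limit and not every replicate reaching it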
Large screens that a line does not name were inactive; [ ] = another dose, or the depositor's remark. Shown are actives, neighbours in structure and some others; about 4.1% of the full set was active somewhere.

CCCCCCc1ccc(OC(=O)c2ccncc2)cc1	none
COc1ccccc1NC(=O)c1cc2cc(Br)ccc2cc1O	Env fusion inh 57 (no result: PglD inh)
Cn1c(=Nc2ccccc2)sc2ccccc21	none (no result: Env fusion inh)
CC(C(=O)NC(=O)NC1CCCCC1)N1CCN(c2ccc(O)cc2)CC1 (stereo unspecified)	ALR inh 99
CC1CCCC(C)N1/N=C/c1ccc(O)cc1 (stereo unspecified)	ALR inh 94
COc1ccc(C#Cc2ccc3c(c2)[C@@H]2[C@@H](CCN2C(=O)c2cccc(F)c2)[C@@H](CO)N3)cc1	CFTR F508del cor 8.7 (no result: Env fusion inh, NSD2 inh, ALR inh)
S=c1[nH]nc(-c2cccnc2)n1/N=C/c1cccs1	ALR inh 97.4 (no result: NSD2 inh, CFTR F508del cor, Casp6 inh)
CC(C)NC(=O)c1ccc2c3n(nc2c1)-c1ccc(Cl)cc1CO3	none (no result: NSD2 inh)
CC(=O)N(C)C[C@@H]1Oc2ncc(C#C[C@@H](C)O)cc2C(=O)N([C@H](C)CO)C[C@H]1C	none (no result: NSD2 inh, ALR inh)
CCNC(=S)NNc1ccccc1	none
COc1ccc(C(=O)/C=C/c2ccc(N(C)C)cc2)c(OC)c1	CFTR F508del cor 18 (no result: ALR inh)
CC(=O)Nc1ccc(NC(=O)Cc2sc(-c3cccnc3)nc2-c2ccc(C)cc2)cc1	none
COc1cc(C(=O)c2cocc2C(=O)c2ccc3c(c2)OCO3)cc(OC)c1OC	CFTR F508del cor 13
Cc1ccccc1CSc1nsc(N)n1	none (no result: Env fusion inh, CFTR F508del cor, Casp6 inh)
CCCCn1c(NCc2ccc(N(C)C)cc2)nc2ccccc21	ALR inh 88
CCCNC(=O)Nc1ccc2c(c1)OC[C@H](C)N(C(=O)c1ccccc1F)C[C@H](C)[C@@H](OC)CN(C)C2=O	none (no result: PglD inh, NSD2 inh, ALR inh)
CCN(CC)C(=O)CSc1nc(O)cc(=O)n1-c1ccccc1OC	ALR inh 98.9 (no result: Env fusion inh)
COc1ccccc1-c1ccc2c(c1)O[C@H](CN(C)CC1CC1)[C@H](C)CN([C@@H](C)CO)S2(=O)=O	none (no result: PglD inh, NSD2 inh, Casp6 inh, ALR inh)
Cc1ccccc1Cn1c(C(=O)OC(C)C)cc2c1ccn2C	Env fusion inh 54 (no result: CFTR F508del cor, Casp6 inh)
C=CCn1c(NCc2ccc(N(C)C)cc2)nc2ccccc21	ALR inh 99 (no result: CFTR F508del cor, Casp6 inh)
COC(=O)C1=COC(OC2OC(CO)C(O)C(O)C2O)C2C(C)CC(=O)C12 (stereo unspecified)	Casp6 inh 35 (no result: Env fusion inh, NSD2 inh, ALR inh)
O=c1c(C(c2c(O)nc3n(c2=O)CCS3)c2cccc3ccccc23)c(O)nc2n1CCS2	ALR inh 96.1 (no result: CFTR F508del cor, Casp6 inh)
O=C(O)/C=C\C(=O)Nc1ccccc1C#Cc1ccccc1	ALR inh inconclusive (no result: CFTR F508del cor, Casp6 inh)
COc1cccc(Nc2ccc(C(=O)O)cc2N)c1	ALR inh 99
COc1ccc(OCc2cc(-c3ccc(Cl)cc3)no2)cc1	none
COc1ccc(/C=N/N=C/c2ccc(OC)c(OC)c2)cc1OC	none (no result: CFTR F508del cor, Casp6 inh, ALR inh)
C[C@@H]1CN([C@@H](C)CO)C(=O)Cc2cc(NC(=O)Cc3cn(C)c4ccccc34)ccc2O[C@@H]1CN(C)C(=O)Nc1ccc2c(c1)OCO2	none (no result: NSD2 inh, ALR inh)
COc1ccccc1C(=O)NC(=O)CSc1nnc2ccccn12	none
O=C(O)c1ccccc1C(=O)N1N=C2/C(=C/c3cccc([N+](=O)[O-])c3)CCCC2C1c1cccc([N+](=O)[O-])c1 (stereo unspecified)	ALR inh 79 (no result: PglD inh)
COc1ccc(NC(=O)CSc2nc(O)cc(=O)n2-c2ccccc2OC)cc1	ALR inh 98.1 (no result: Env fusion inh, NSD2 inh)
CC(CSc1nc2ccccc2s1)Cn1c(N2CCCC2)nc2c1c(=O)[nH]c(=O)n2C (stereo unspecified)	ALR inh 98.5 (no result: Env fusion inh, CFTR F508del cor, Casp6 inh)
c1ccc(CNc2ncnc3sccc23)cc1	none
C[C@H](CO)N1C[C@H](C)[C@@H](CN(C)S(=O)(=O)c2ccc(F)cc2)Oc2cc(-c3cccc(F)c3)ccc2S1(=O)=O	Env fusion inh inconclusive (no result: NSD2 inh, ALR inh)
O=C(Cc1ccc(N2CCNC2=O)cc1)N1CCCC(Nc2cccc(F)c2)C1 (stereo unspecified)	ALR inh 99.0
CC1=Nc2cc(C(=O)O)ccc2Sc2ccc(Br)cc21	none (no result: NSD2 inh, ALR inh)
CCN(CC)c1ccc(NC(=O)CN2CCN(CC(=O)Nc3ccccc3F)CC2)cc1	ALR inh 99 (no result: Env fusion inh, CFTR F508del cor, Casp6 inh)
COc1ccc(/C=N\Nc2ccccc2[N+](=O)[O-])c(C(=O)O)c1OC	none (no result: ALR inh)
Cc1noc(C)c1NC(=O)Nc1ccc2c(c1)C(=O)N([C@@H](C)CO)C[C@@H](C)[C@@H](CN(C)C(=O)Cc1ccccc1)OCCCC[C@@H](C)O2	none (no result: NSD2 inh, ALR inh)
O=C(C[C@@H]1CC[C@H]2[C@@H](COC[C@H](O)CN2Cc2nccs2)O1)NCc1ccc(Oc2ccccc2)cc1	none (no result: Env fusion inh, NSD2 inh, ALR inh)
CCCCN1CC(COCc2ccccc2)Oc2cccc(Oc3ccc(C(C)C)cc3)c2S1(=O)=O (stereo unspecified)	Env fusion inh 63.5 (no result: NSD2 inh, ALR inh)
CCc1ccc(NC(=O)CSc2ccc(-c3ccco3)nn2)cc1	ALR inh 98 (no result: PglD inh)
C=CCn1c(SCC(=O)c2ccc(O)c(O)c2)nnc1-c1cccc(OC)c1	ALR inh 99 (no result: NSD2 inh, Casp6 inh)
Cc1ccc(C(CCNC(C)c2cccs2)c2ccco2)cc1 (stereo unspecified)	Env fusion inh 65.8 (no result: PglD inh)
C[C@@H]1CN([C@@H](C)CO)C(=O)c2cccc(NC(=O)CCCCCC(=O)Nc3ccccc3N)c2O[C@@H]1CN(C)Cc1ccc(Oc2ccccc2)cc1	none (no result: PglD inh, Env fusion inh, NSD2 inh, ALR inh)
CN(C)CCn1c2c(c(SCC(=O)Nc3nccs3)nc1=O)CCCC2	ALR inh 96
CNS(=O)(=O)c1ccc2c3c(cccc13)C(=O)N2	none
COc1ccc(-c2nc(CS(=O)(=O)CC(=O)NCc3ccc(F)cc3)c(C)o2)cc1	none
COc1cc(/C=N/n2c(COc3ccccc3)n[nH]c2=S)cc(Br)c1O	ALR inh 97
O=C(NC12CC3CC(CC(C3)C1)C2)c1ccccc1	none
CO[C@@H]1CN(C)C(=O)c2cc(NC(=O)C3CCCC3)ccc2OC[C@@H](C)N(Cc2nccs2)C[C@H]1C	none (no result: Env fusion inh, NSD2 inh, ALR inh)
O=[N+]([O-])c1ccccc1S(=O)(=O)Nc1nc2ccccc2s1	Casp6 inh 44
C[C@H]1CN([C@@H](C)CO)S(=O)(=O)c2ccc(-c3ccc(C#N)cc3)cc2O[C@@H]1CN(C)Cc1cccc(F)c1	none (no result: NSD2 inh, ALR inh)
Cc1ccc(NC2c3ccccc3C(=O)N2CCN2CCOCC2)cc1 (stereo unspecified)	ALR inh 98 (no result: NSD2 inh)
CCC(=O)N1CCc2cc(S(=O)(=O)NCCC(=O)N3CCN(c4cccc(C)c4)C(C)C3)ccc21 (stereo unspecified)	ALR inh 98
O=C(Cc1cccnc1)N1CC(=O)N2[C@@H](CO)[C@H](c3ccc(C#CC4CCCC4)cc3)[C@@H]2C1	none (no result: PglD inh, Env fusion inh, NSD2 inh, ALR inh)
CN1CCN(Cc2cccc(Oc3ccccc3)c2)CC1	none (no result: Env fusion inh)
CC(C)(C)n1nnnc1C(c1ccccn1)N(Cc1ccccc1)Cc1ccc(Cl)cc1 (stereo unspecified)	Env fusion inh 127 (no result: CFTR F508del cor, Casp6 inh)
CCOc1ccc(CCNC(=O)CS(=O)(=O)Cc2nc(-c3ccc(OC)cc3)oc2C)cc1	none
